Rows were chosen to be rich in hits. Some 11% of all compounds tested hit in one or more screens of this group.
Luciferase inh: inhibitors of firefly (Photinus pyralis) luciferase; purified P. pyralis luciferase, luminescence, biochemical; Potency, µM (titrated, usually from 115 µM), hits mostly inhibitors; 2.5% of 76,000 active; further: nearly all actives have a fitted effect of over 65% in size
Target sequence (P08659 whole entry, looked up): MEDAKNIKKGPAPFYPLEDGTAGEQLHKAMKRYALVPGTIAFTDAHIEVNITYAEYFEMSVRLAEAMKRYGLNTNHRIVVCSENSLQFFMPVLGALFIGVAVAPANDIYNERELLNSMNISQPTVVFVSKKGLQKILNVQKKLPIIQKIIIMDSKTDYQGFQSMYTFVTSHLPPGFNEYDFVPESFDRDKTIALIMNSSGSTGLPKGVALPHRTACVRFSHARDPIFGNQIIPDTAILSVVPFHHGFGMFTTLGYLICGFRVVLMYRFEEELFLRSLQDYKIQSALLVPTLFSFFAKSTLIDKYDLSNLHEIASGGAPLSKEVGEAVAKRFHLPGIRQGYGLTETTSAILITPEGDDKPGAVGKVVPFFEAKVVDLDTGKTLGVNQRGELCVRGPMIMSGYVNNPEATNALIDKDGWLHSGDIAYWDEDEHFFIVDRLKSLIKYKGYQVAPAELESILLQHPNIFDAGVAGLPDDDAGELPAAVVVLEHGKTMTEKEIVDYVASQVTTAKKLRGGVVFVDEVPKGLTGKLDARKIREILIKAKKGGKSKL
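Purified 10nM P. pyralis luciferase with 10uM D-luciferin and 10uM ATP in 50mM Tris acetate pH 7.5, 10mM Mg acetate, 0.01% Tween-20, 0.05% BSA. qHTS titration; luminescence read by CCD imager.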
HEK293 tox: kills HEK 293 cells; HEK 293 viability, ATP luminescence (CellTiter-Glo), 48-72 h; 6.6% of 94,000 active; Potency, µM (top dose mostly 115 µM), most hits filed as inhibitors; further: nearly all actives have a fitted effect of over 60% in size
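Cytotoxicity was scored by loss of ATP-coupled luminescence (CellTiter-Glo) in HEK 293 cells. Compound treatment ran 48 or 72 hr at 37 degree Celsius, 5% CO2, 95% humidity.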
NPR1 antag: antagonists of human natriuretic peptide receptor Npr1; P16066; HEK293 hNpr1 GloSensor cGMP, ANP-stimulated luminescence; Potency, µM (highest dose often 46.3 µM), hits mostly inhibitors; 1.6% of 76,000 active; calls by dose curve; further: nearly all actives have a fitted effect of over 60% in size
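Compound pre-incubated 30 min at room temperature on GloSensor-loaded HEK293 cells stably carrying hNpr1 and the pGS-40F cGMP biosensor. Stimulation uses hNppA at 0.1 nM final; luminescence is taken at baseline and 20 min post-agonist.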
3T3 cytotox: kills NIH 3T3 cells; 4.3% of 94,000 active; Potency, µM (top dose mostly 96.7 µM), actives largely listed as inhibitors; NIH 3T3 viability, CellTiter-Glo ATP luminescence, 48-72 h; further: nearly all actives have a fitted effect of over 55% in size
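NIH 3T3 cells at 400 cells/well received 23 nL of compound by pintool and were incubated 48 or 72 h at 37 °C. Viability was read as ATP-coupled CellTiter-Glo luminescence.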
Of the large screens only hits and unclear results are named; the others gave an inactive call; ! = repeats disagree. Unless noted, the call rests on the fitted dose curve; in most records, active means well fitted curve in the direction sought with a large enough effect; inconclusive means small, poorly fitted or top-dose-only effect, or another doubt; inactive means no such curve, though single readings can be large; an effect the other way counts as inactive or inconclusive.

OCCN1CCN(c2ccc(-c3nc(-c4cccc(C(F)(F)F)c4)no3)cn2)CC1	Luciferase inh 28µM, HEK293 tox inconclusive, NPR1 antag inconclusive, 3T3 cytotox 25µM
COc1ccc(CCNC(=O)c2nc3cccnc3n(CC(C)C)c2=O)cc1	HEK293 tox inconclusive, 3T3 cytotox 44.7µM (no result: Luciferase inh, NPR1 antag)
c1ccc(CCCc2noc(-c3ccc(N4CCOCC4)nc3)n2)cc1	HEK293 tox inconclusive
COc1cccc(CN2CCCCCCNC(=O)CC2c2ccccc2)c1OC (stereo not given)	HEK293 tox 45µM, 3T3 cytotox 40µM
O=C(C1CCCC1)N1CCCC(C(=O)N2CCCC2c2nc3ccncc3[nH]2)C1 (stereo not given)	none (no result: Luciferase inh, NPR1 antag)
Cn1ncc2c(C(=O)NC3CCOCC3)cc(-c3ccc(C(F)(F)F)cc3)nc21	none (no result: Luciferase inh, NPR1 antag)
CCc1nn(-c2ccc(OC)cc2)c(Oc2ccccc2F)c1CCC(=O)N1CCSCC1	HEK293 tox 31.6µM, 3T3 cytotox 44.7µM
O=C1NCc2ccccc2CC12CCN(Cc1c(F)cccc1Cl)CC2	none (no result: Luciferase inh, NPR1 antag)
Cn1nc(C2CC2)cc1NC(=O)C1CCCC1	none (no result: Luciferase inh, NPR1 antag)
c1ccc(-c2noc(-c3cncnc3N3CCSCC3)n2)cc1	Luciferase inh inconclusive, HEK293 tox 45µM
COc1ccccc1Nc1ccnc(N2CCCC(C(=O)NCc3ccc(F)c(F)c3)C2)n1 (stereo not given)	HEK293 tox inconclusive, 3T3 cytotox 13µM (no result: Luciferase inh, NPR1 antag)
CC(=O)N[C@H]1C[C@@H](Cc2cc(C(C)(C)C)on2)C1(C)C	3T3 cytotox inconclusive
O=C(NCc1ccc2c(c1)OCO2)C1CC(c2ccccc2)CN(C(=O)c2ccccc2F)C1 (stereo not given)	HEK293 tox inconclusive, 3T3 cytotox inconclusive
COCc1ccc2c(c1)c(OC(C)(C)C(=O)NCCN(C)C)nn2Cc1ccccc1	3T3 cytotox 89µM
CS(=O)(=O)c1ccc(CN2CCN3C(=O)N(c4ccccc4)C[C@H]3C2)cc1	HEK293 tox inconclusive, 3T3 cytotox inconclusive
CN(C)CCN(C)C(=O)c1ccc2c(c1)NC(C)(COc1ccccc1)CO2 (stereo not given)	HEK293 tox inconclusive, 3T3 cytotox 89µM
COc1ccc(S(=O)(=O)N[C@H]2C[C@@H](c3nc(-c4ccc5c(c4)OCO5)no3)N(C)C2)cc1	HEK293 tox inconclusive, NPR1 antag inconclusive, 3T3 cytotox inconclusive
Cc1nn2c(c1-c1ccccc1-c1ccccc1)N(C(=O)COc1ccccc1)CCC2	HEK293 tox inconclusive, 3T3 cytotox inconclusive
CC(=O)N1CCn2c(nn(-c3ccc([N+](=O)[O-])cc3)c2=O)C1	HEK293 tox inconclusive
Cc1c(F)cccc1NC(=O)Nc1cccc(-c2ccc(N3CCOCC3)nn2)c1	Luciferase inh 0.63µM, NPR1 antag inconclusive
Cc1ccc(-c2cccc(CN3CCCC3C(=O)NCc3ccc(F)cc3F)c2)cc1Cl (stereo not given)	HEK293 tox 44.7µM, 3T3 cytotox inconclusive (no result: Luciferase inh, NPR1 antag)
O=C(NCc1cccc(Cl)c1)c1noc(-c2ccc3c(c2)OCO3)n1	Luciferase inh inconclusive, HEK293 tox 40µM, 3T3 cytotox inconclusive
CS(=O)(=O)N(Cc1ccccn1)C1CN(C(=O)c2ccoc2)C1	none (no result: Luciferase inh, NPR1 antag)
O=C(NCCc1ccc(F)cc1)C1CCCCN1Cc1ccc(-c2cccs2)cc1 (stereo not given)	HEK293 tox 22µM, 3T3 cytotox inconclusive (no result: Luciferase inh, NPR1 antag)
Cc1nn2c(c1-c1ccccc1C(C)C)N(C(=O)C1CCOCC1)CCC2	HEK293 tox inconclusive, 3T3 cytotox inconclusive
c1ccc(-c2noc(-c3cncnc3NC3CCCCCC3)n2)cc1	none
Cc1ccc(-c2cccc(CN3CCCC3C(=O)NCc3cccc(F)c3)c2)cc1Cl (stereo not given)	HEK293 tox 44.7µM, 3T3 cytotox inconclusive (no result: Luciferase inh, NPR1 antag)
CC(=O)NC1CCCN(c2ccc3nnc(C)n3n2)C1 (stereo not given)	none (no result: Luciferase inh, NPR1 antag)
CN(CCO)C[C@@H]1CN(C(=O)c2ccc3c(c2)CCC3)C[C@@H]1CO	none
COc1ccccc1-c1cn2c(n1)CO[C@@H](CNCc1ccc(F)c(F)c1)C2	HEK293 tox inconclusive, 3T3 cytotox inconclusive
CN1CC(=O)N(C2CCCNCC2)Cc2c1ncnc2N1CCC(C#N)CC1 (stereo not given)	none (no result: Luciferase inh, NPR1 antag)
Cc1cc(CN(C)Cc2cn(-c3cccc(F)c3)nc2-c2ccc(C)o2)n[nH]1	Luciferase inh inconclusive, HEK293 tox 44.7µM, 3T3 cytotox inconclusive
CC(NC(=O)C1CCN(c2nccc(Nc3ccccc3Cl)n2)CC1)c1ccc(F)cc1 (stereo not given)	HEK293 tox 40µM, 3T3 cytotox 32µM (no result: Luciferase inh, NPR1 antag)
Fc1ccccc1-c1noc(-c2nc(-c3ccccc3F)no2)n1	none
Cc1noc(-c2nc(-c3ccc4c(c3)OCO4)no2)n1	Luciferase inh inconclusive
Cc1ccc(CN2Cc3[nH]cnc3C[C@H]2C(=O)N2CCC(Cc3ccccc3)CC2)cc1	HEK293 tox inconclusive, 3T3 cytotox 71µM
Cc1nc2c(OCC(=O)c3ccccc3)cccn2c(=O)c1-c1cc(C)n(-c2ccc(Cl)cc2)n1	Luciferase inh 28.2µM, HEK293 tox inconclusive, 3T3 cytotox inconclusive
COc1cc(OC)c(-c2nc3ccc(-c4ccc(OC)c(OC)c4OC)cc3o2)cc1OC	HEK293 tox inconclusive, 3T3 cytotox 31.6µM
COc1cccc(-c2ccc(C(=O)NCCNC(=O)c3cccnc3)cc2)c1	HEK293 tox inconclusive (no result: Luciferase inh, NPR1 antag)
Cc1ccc(C(=O)N2Cc3ccccc3OC3(CCN(C(C)C)CC3)C2)cn1	none (no result: Luciferase inh, NPR1 antag)
COc1cccc(Nc2cccc(CN3CCCC(C)(NC(C)=O)C3)c2)c1 (stereo not given)	HEK293 tox inconclusive, 3T3 cytotox inconclusive
COc1cccc(C(=O)N2CCN(c3cc(C(F)(F)F)ncn3)CC2)c1OC	none
Cc1nnc2ccc(N3CCCC(NC(=O)Cc4ccc(F)cc4)C3)nn12 (stereo not given)	none (no result: Luciferase inh, NPR1 antag)
COC[C@H]1C[C@H]2C[C@@H](O)[C@H](N(C)Cc3cccc(F)c3)[C@]2(O)CO1	HEK293 tox inconclusive (no result: Luciferase inh, NPR1 antag)
CCOC(=O)C[C@@H]1C[C@@H](C(C)C)[C@H](CNC(=O)c2ccc(F)cc2)C=C1C	HEK293 tox 35µM, NPR1 antag inconclusive, 3T3 cytotox inconclusive
Cc1ccc(-c2[nH]ncc2CN2CCN(c3ccc(Cl)cn3)CC2)cc1C	HEK293 tox 35µM, 3T3 cytotox inconclusive
Cc1nn2c(c1-c1ccccc1N1CCCC1)N(C(=O)c1cccc(N(C)C)c1)CCC2	HEK293 tox 89µM, 3T3 cytotox inconclusive
Cc1cc(CNC(=O)c2ccncc2)c2[nH]c(-c3ccccc3)c(C)c2c1	Luciferase inh inconclusive, HEK293 tox 14.1µM, NPR1 antag 11.2µM, 3T3 cytotox 31.6µM
O=C1CC(c2ccccc2)N(Cc2cn[nH]c2-c2cccs2)CCCCCN1 (stereo not given)	HEK293 tox 79µM, 3T3 cytotox inconclusive
O=C(NC1CCCC1)N1CCC(C(=O)N2CCC(c3nc4ncccc4[nH]3)CC2)CC1	none (no result: Luciferase inh, NPR1 antag)
Cc1cccc(-c2nc3ccc(C(=O)NCc4ccccc4F)cc3o2)n1	HEK293 tox 100µM, 3T3 cytotox inconclusive (no result: Luciferase inh, NPR1 antag)
O=C(c1ccc(Cl)nc1)N1CCC2(CC1)CCN(Cc1cccs1)c1ccccc1O2	HEK293 tox 25µM, NPR1 antag inconclusive, 3T3 cytotox inconclusive
CCCCNC(=O)C1CCN(C(=O)c2ncn3c2COC(c2ccc(F)cc2)C3)CC1 (stereo not given)	Luciferase inh 40µM
CC(C)C[C@@H]1N[C@H](C(=O)O)Cc2cn(CC3CC3)c3cccc1c23	HEK293 tox inconclusive, NPR1 antag inconclusive, 3T3 cytotox inconclusive
O=c1ncn(CC2CC2)c2ccc(-c3ccc4c(c3)OCO4)nc12	Luciferase inh 45µM, 3T3 cytotox inconclusive
O=C(NCCOc1ccccc1)c1nc2c(o1)CCN(Cc1c(F)cccc1F)CC2	HEK293 tox inconclusive, 3T3 cytotox inconclusive
